Experimental data: PubChem BioAssay (EPA / NIEHS)
Where “and” joins values, the source holds several entries; their conditions need not be identical. Identical values can stand only once. Calls of active or inactive are those of the source. How the source made its calls: active means hit-call score of the fitted dose curve at least 0.9, where 1 is the maximum; inactive means score below 0.9.

system: TTR (gene 7276); test: CCTE_GLTED_hTTR_0.125uM: CCTE's human Transthyretin (hTTR) Inhibition Assay, with 0.125uM TTR, Great Lakes Toxicology and Ecology Division (GLTED) Lab (AID 2284431)
Procedure, shortened: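 Cell-free displacement of the fluorescent probe ANSA from human TTR (0.125uM) after 2 h incubation with test chemical. Fluorescence read at 380 nm excitation/475 nm emission; loss of signal fitted relative to DMSO baseline.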

| SMILES | AC50 |
| --- | --- |
| Cc1cc(Cl)ccc1O | 14.9 µM (active) |
| O=C(CBr)c1ccc(O)cc1 | 4.69 µM (active) |
| Cc1cc(Cl)ccc1OCCCC(=O)O | 2.64 µM (active) |
| O=[N+]([O-])c1ccc(Cl)c([N+](=O)[O-])c1 | 4.83 µM (active) |
| O=[N+]([O-])c1ccccc1O | 34.8 µM (active) and 21.1 µM (active) |
| CCOCn1c(-c2ccc(Cl)cc2)c(C#N)c(Br)c1C(F)(F)F | 0.0346 µM (active) |
| Oc1c(Br)cc(Br)cc1Br | 0.0287 µM (active) |
| CCOP(=S)(OCC)O/N=C(\C#N)c1ccccc1 | 2.07 µM (active) |
| O=S1(=O)OC(c2cc(Br)c(O)c(Br)c2)(c2cc(Br)c(O)c(Br)c2)c2ccccc21 | 0.109 µM (active) |
| CCCCCCCCCCCCc1cccc(S(=O)(=O)O)c1 | 6.89 µM (active) |
| O=C(O)COc1cc(Cl)c(Cl)cc1Cl | 0.692 µM (active) |
| O=C(NC(=O)c1c(F)cccc1F)Nc1cc(Cl)c(OC(F)(F)C(F)C(F)(F)F)cc1Cl (configuration not stated) | 2.76 µM (active) |
| Oc1cc(Cl)c(Cl)cc1Cl | 0.114 µM (active) |
| CCCCCCCCCCCCOS(=O)(=O)O | 2.56 µM (active) and 5.11 µM (active) |
| Nc1ccc(N)cc1 | 2.42 µM (active) |
| COc1nn(C(=O)NS(=O)(=O)c2ccccc2OC(F)(F)F)c(=O)n1C | 9.99 µM (active) |
| O=C1c2ccccc2C(=O)C1C(=O)C(c1ccccc1)c1ccc(Cl)cc1 (configuration not stated) | 3.48 µM (active) |
